# Results from PubChem BioAssay (Tox21).
# Records with an inconclusive call do not appear. Values without a mark were called inactive. Calls follow the shape of the dose curve; as a rule, active = well fitted inhibition curve with a large enough effect in the repeat runs; inconclusive = weak or mixed curves, or effect the other way; inactive = no such curve, though single readings can be large or run the other way.
# Experiment: qHTS assay to identify small molecule antagonists of the retinoic acid receptor (RAR) signaling pathway (AID 1159552; also: nearly all actives have a fitted effect of over 50% in size)
# Conditions: C3RL4 RARE luciferase reporter, retinol-stimulated, 6 h; series mostly up to 92.4 µM; activity, negative = inhibition: at the top concentration
# Summary of the method: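 Readout: luciferase luminescence, 30 min post-reagent at RT. Setup: C3RL4 RARE reporter cells, compounds plus retinol 1 uM final, 6 hr incubation at 37 C and 5% CO2.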
# % is scaled to controls: 0 for no effect and ±100 for the full control effect.
row,SMILES,"activity, negative = inhibition"
1,NNc1nnc(NN)c2ccccc12,83.4% [at 42.5 µM]
2,CC(=O)OC(C)OC(=O)C(C)c1ccc(-c2ccccc2)c(F)c1 (stereo not drawn),6.75% [at 42.5 µM]
3,NCCN1CCOCC1,7.09%
4,O=P(O)(O)OP(=O)(O)O,-6.78%
5,Cc1cccc2nccnc12,6.76%
6,O=C(OCC1(COC(=O)c2cccnc2)CCCC(COC(=O)c2cccnc2)(COC(=O)c2cccnc2)C1O)c1cccnc1,4.83% [at 42.5 µM]
7,C=CC(OCC)OCC,-0.987%
8,C#CC(C)N(C)C(=O)Nc1ccc(Cl)cc1 (stereo not drawn),113%
9,c1ccc2c(c1)ccc1c3ccccc3ccc21,114% [at 42.5 µM]
10,N[C@@H](CCC(=O)Nc1ccc([N+](=O)[O-])cc1)C(=O)O,5.34%
11,CC(COC(C)(C)C)OCCCO (stereo not drawn),-6.77%
12,CCOC(=O)/C=C/c1ccccc1,27.7%
13,CCOc1cc([N+](=O)[O-])c(OCC)cc1N1CCOCC1,-1.82%
14,O=C(O)CCSSCCC(=O)O,-9.55%
15,Cc1cc(NC(=O)C2=C(O)c3ccccc3S(=O)(=O)N2C)no1,2.7% [at 42.5 µM]
16,CC(=O)Nc1cccc(C)c1,25.2%
17,CC(C)(C)OC(=O)c1ccc(O)cc1,43.7%
18,O=C(OCC(COC(=O)c1cccnc1)(COC(=O)c1cccnc1)COC(=O)c1cccnc1)c1cccnc1,23.2% [at 42.5 µM]
19,OC[C@H](Cc1cccc(O)c1)[C@H](CO)Cc1cccc(O)c1,44.4%
20,Cc1cc2cc3c(C)cc(=O)oc3c(C)c2o1,30.8% [at 42.5 µM]
21,COc1ccc(OC)c(Cl)c1,7.69%
22,N[C@@H](CCC(=O)N[C@@H](CS)C(=O)NCC(=O)O)C(=O)O,29.9% [at 19 µM]
23,CCC(C)(CCC(C)C)C(=O)O (stereo not drawn),7.39%
